The values below come from PubChem BioAssay (NCATS).

Inconclusive results are not listed. Unmarked numbers belong to inactive results. Active and inactive are the calls of the source. Calls follow the shape of the dose curve; as a rule, active = well fitted cell-killing curve with a large enough effect; inconclusive = small, poorly fitted or top-dose-only effect; inactive = flat fitted curve, though single readings scatter. *1 amine or outer side, *2 acyl side, *3 side chain or, on linkers, in order; H or OH if unused. Where a SMILES comes first, the peptide text is derived from it. Bridges are numbered along the chain shown (N, C = ends). Roman numbers before positions name the chains, in order. [ ]: non-standard residue; d: D form. ξ: configuration not given here. Actinocin(9to1) = Cc1c2oc3c(C)ccc(C(=O)[*:1])c3nc-2c(C(=O)[*:2])c(N)c1=O; ξNMeV = CNC(C(=O)O)C(C)C; ξV = CC(C)C(N)C(=O)O; Sar = CNCC(=O)O
% is scaled to controls: 0 for no effect and ±100 for the full control effect.

The assay in a line: Vero cells viability qHTS for Zika virus inhibitors (AID 1347167). Conditions: cytotoxicity counter-screen (Zika); series mostly up to 45.9 µM. An excerpt: Avindra Nath, Ph.D., National Institute of Neurological Disorders and Stroke (NINDS), Bethesda, MD
Radhakrishnan Padmanabhan, Ph.D., Georgetown University (GU), Washington D.C.
Zika Virus causes congenital defects, including microcephaly and is associated with Guillain-Barre syndrome, eningoencephalitis and myelitis in infected adult. […] Using a target-based approach, we hope to establish a screening paradigm to uncover novel, cell-active NS2B-NS3 protease (Zika Virus) specific inhibitors from NCATS' collection of small molecules using qHTS.
Four assay panel was created to identify potential Zika Virus inhibitors. Namely, (1) GU unlinked NS2B-NS3 AMC tagged protease qHTS, (2) GU unlinked NS2B-NS3 Rhodamine tagged protease qHTS, (3) NINDS linked NS2B-NS3 AMC tagged protease qHTS, (4) NINDS linked NS2B-NS3 Rhodamine tagged protease qHTS. Identified inhibitors were screened against the Vero and HepG2 cell viability assays using CellTiter Glo to exclude cytotoxic compounds.
Early Translation Branch (ETB)
National Center for Advancing Translational Sciences (NCATS), Rockville, MD
National Institute of Health (NIH), Bethesda, Maryland
Vero and HepG2 Cell Viability Assay:
Vero and HepG2 cell cytotoxicity were determined using a luminescent readout with CellTiter Glo reagent (Promega, Madison, WI), which is based on measuring the ATP content within cells. Briefly, 4 microL of Vero or HepG2 cells at 2.5 x 10^5 cells/mL in DMEM containing 4% FBS were dispensed into 1536-well solid bottom tissue treated white plate using a Multidrop Combi dispenser (Thermo Scientific). Plates were incubated at 37 degrees C, 95% humidity, and 5% CO2 overnight to allow for cell attachment. Compounds were dissolved in DMSO at different concentrations and transferred via pintool (Wako Automation), for a final concentration of 0.029 µM - 57 microM. Plates were again incubated for 24 to 48 hours, followed by a 2 microL addition of CellTiter Glo. Finally, plates were incubated for 30 minutes at 37 degrees C and 5% CO2 before being read on a ViewLux (Perkin Elmer) for luminescence.
(In general: In qHTS, concentration-response curves come from the screen itself.)
For `CCOc1ccc(-c2ccc(Cn3c(CC(C)(C)C(=O)O)c(SC(C)(C)C)c4cc(OCc5ccc(C)cn5)ccc43)cc2)cn1`, the outcome was inactive.

As to `CC(C)(O)C1CC=C(C(=O)OCC2OC(Oc3c(O)cc(C(=O)O)cc3O)C(O)C(O)C2O)CC1` (stereo unspecified), the outcome was inactive.

As to `CC(C)c1cc2c(c(O)c1O[C@@H]1O[C@H](CO)[C@@H](O)[C@H](O)[C@H]1O)CC1(O)CCC(O)C(C)(C)C1CC2` (stereo partly specified), the compound was classed as inactive.

Turning to `CC(=O)O[C@@H]1C[C@]2(C)[C@@]3(CCC4[C@@]5(C)CC[C@H](O[C@@H]6O[C@H](C(=O)O)[C@@H](O)[C@H](O[C@@H]7O[C@H](CO)[C@H](O)[C@H](O)[C@H]7O[C@@H]7O[C@@H](C)[C@H](O)[C@@H](O)[C@H]7O[C@@H]7OC[C@](O)(CO)[C@H]7O)[C@H]6O[C@@H]6O[C@H](CO)[C@H](O)[C@H](O)[C@H]6O)C(C)(C)C5CC[C@]42C)O[C@@H](O)[C@]12C3CC(C)(C)[C@@H](OC(=O)/C=C/c1ccc(O)c(O)c1)[C@@H]2OC(=O)/C=C/c1ccccc1` (stereo partly specified), the activity change, negative = cytotoxicity was -1.71% [at 8.96 µM].

Take `O=C(O)c1ccc(CCCc2ccc(OCCc3ccc(F)cc3)cc2)o1`: the call was inactive.

For `O=C(/C=C/c1c(C(=O)O)[nH]c2cc(Cl)cc(Cl)c12)Nc1ccccc1`, the compound was called inactive.

For the compound `COc1cccc(-n2nc(C(=O)O)cc2-c2ccc(C3CCCCC3)c(Cl)c2)c1`, the compound was called inactive.

As to `CC(C)N=c1cc2n(-c3ccc(Cl)cc3)c3ccccc3nc-2cc1Nc1ccc(Cl)cc1`, the result was inactive.

In the case of `Cc1c2oc3c(C)ccc(C(=O)N[C@@H]4C(=O)NC(C(C)C)C(=O)N5CCC[C@H]5C(=O)N(C)CC(=O)N(C)C(C(C)C)C(=O)O[C@@H]4C)c3nc-2c(C(=O)N[C@@H]2C(=O)NC(C(C)C)C(=O)N3CCC[C@H]3C(=O)N(C)CC(=O)N(C)C(C(C)C)C(=O)O[C@@H]2C)c(N)c1=O` (stereo partly specified) (I: T[ξV]P[Sar][ξNMeV] / II: T[ξV]P[Sar][ξNMeV]; ester I:1-I:C, II:1-II:C; linker I:N-II:N via Actinocin(9to1)), the compound was called inactive.

`N#CC1C(=O)Nc2scc(-c3ccc(-c4ccccc4O)cc3)c2C1=O` (stereo unspecified): the outcome was inactive.

`O=C(O)c1cnn(-c2nc3cc(OC(F)(F)F)c(Cl)cc3[nH]2)c1`: the outcome was inactive.

`CC(C)C(=O)c1cn(CC(=O)COc2ccc(Oc3ccccc3)cc2)c2ccc(C(=O)O)cc12`: the outcome was inactive.

Consider `O=C(O)c1cc(O)c2cccc(O)c2c1O[C@@H]1O[C@H](CO)[C@@H](O)[C@H](O)[C@H]1O`, for which the compound was classed as inactive.

Turning to `CC1(C)CCC(C)(C)c2cc3c(cc21)Sc1ccccc1N=C3c1ccc(C(=O)O)cc1`, the outcome was inactive.

For `CC(C)C1=CCC(C)(O)C(OC2OC(CO)C(O)C(O)C2O)C1` (stereo unspecified), the compound was called inactive.

Take `CCOc1c2c(c(OCC)c3ccccc13)C(=O)N(c1ccc(CC(=O)NS(=O)(=O)c3ccccc3)cc1)C2`: the compound was called inactive.
